Measured values published in publication PMC5540273 (PLoS ONE, 2017).
Several values for one entry are separate records, joined by “and”; a condition that tells them apart may be missing. Equal entries are not always repeated. Where two headings read alike, the source gives them in different places.

Columns and labels:
FLT3 = settings: concentration: 1 μM, replicates: in singlicate; n = 1
FLT4 = settings: n = 1
FRK = settings: concentration: 1 μM, replicates: in singlicate; n = 1
FYN = settings: n = 1
GAK = settings: n = 1
GCN2(Kin.Dom.2,S808G) = test system: T1, GCN2(Kin.Dom.2,S808G); settings: n = 1
T1 construct: gene EIF2AK4

GRK1 = settings: concentration: 1 μM, replicates: in singlicate; n = 1
GRK2 = test system: T2, GRK2; settings: concentration: 1 μM, replicates: in singlicate; n = 1
T2 construct: gene ADRBK1

GRK3 = test system: T3, GRK3; settings: n = 1
T3 construct: gene ADRBK2

GRK4 = settings: n = 1
[1] = concentration: 1 μM, replicates: in singlicate
[2] = concentration: 1 μM,replicates: in singlicate, 1 µM
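Also: KINOMEscan kinase panel screen.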

SMILES | %Inh (FLT3) | %Inh (FLT4; [1]) | %Inh (FRK) | %Inh (FYN; [1]) | %Inh (GAK; [1]) | %Inh (GCN2(Kin.Dom.2,S808G); [1]) | %Inh (GRK1) | %Inh (GRK2) | %Inh (GRK3; [1]) | %Inh (GRK4; [1]) | %Inh (FLT4; [2]) | %Inh (FYN; [2]) | %Inh (GAK; [2]) | %Inh (GCN2(Kin.Dom.2,S808G); [2]) | %Inh (GRK3; [2]) | %Inh (GRK4; [2])
O=C(Nc1n[nH]c2nc(-c3nccs3)c(Br)cc12)C1CC1 [SB-742251] | 88% | 8% | 2% | 3% | 0% | 0% | 1% | 0% | 27% | 0% | – | – | – | – | – | –
Cn1cncc1-c1ccc2ncnc(Nc3ccc(OCc4ccccc4)cc3)c2c1 [GW320571] | 62% | 6% | 8% | 12% | 0% | 0% | 8% | 7% | 0% | 0% | – | – | – | – | – | –
Cc1ccc(NC(=O)Nc2cccc(Cl)c2)cc1-c1ccc(C(=O)Nc2ccncc2)cc1 [GSK1398468] | 1% | 18% | 47% | 8% | 5% | 0% | 0% | 0% | 23% | 0% | – | – | – | – | – | –
Cc1cccc(-c2nc(Nc3ccncc3)c3ccccc3n2)n1 [GW855857] | 0% | 1% | 15% | 13% | 0% | 0% | 0% | 0% | 0% | 0% | – | – | – | – | – | –
Cl.c1ccc(-c2n[nH]cc2-c2ccnc(-c3ccc(CN4CCOCC4)cc3)c2)nc1 [GW776245] | 0% | 14% | 0% | 0% | 46% | 0% | 37% | 0% | 0% | 31% | – | – | – | – | – | –
COc1ccc(C2=C(Nc3cccc(C(=O)O)c3)C(=O)NC2=O)cc1 [SB-390765] | 23% | 15% | 0% | 0% | 8% | 0% | 30% | 0% | 50% | 14% | – | – | – | – | – | –
COc1ccc(Nc2nccc(NCCNC(=O)Nc3ccccc3F)n2)cc1 [GSK1379901] | 0% | 6% | 13% | 0% | 0% | 2% | 0% | 0% | 26% | 0% | – | – | – | – | – | –
COc1ccc(Nc2nccc(-c3cccc(NC(=O)c4cc5cc(F)ccc5[nH]4)c3)n2)cc1 [GSK1229782] | 39% | 0% | 40% | 31% | 49% | 4% | 0% | 0% | 45% | 0% | – | – | – | – | – | –
Cc1cccc(-c2nc(Nc3ccc4[nH]ncc4c3)c3ccccc3n2)n1 [GW857175] | 13% | 6% | 3% | 0% | 0% | 5% | 3% | 40% | 0% | 10% | – | – | – | – | – | –
CSc1nn2c(=O)cc(N3CCOCC3)nc2n1Cc1cccc(C(F)(F)F)c1C [GSK2363608] | 0% | – | 0% | – | – | – | 0% | 0% | – | – | 18% and 0% | 46% and 15% | 100% and 0% | 0% and 3% | 0% and 20% | 0% and 8%
Nc1nc(-c2nccs2)c(-c2ccnc3ccccc23)s1 [GW693542] | 2% | 0% | 0% | 17% | 45% | 17% | 0% | 0% | 39% | 21% | – | – | – | – | – | –
Cc1cccc(-c2cc(Nc3ccncc3)c3ccccc3n2)n1 [GSK223675] | 0% | 0% | 0% | 40% | 0% | 0% | 0% | 0% | 0% | 0% | – | – | – | – | – | –
Cc1csc(-c2nc(Nc3ccncc3)c3ccccc3n2)n1 [GW869640] | 39% | 6% | 4% | 24% | 21% | 13% | 27% | 0% | 0% | 29% | – | – | – | – | – | –
Cc1ccc(-c2cc(-c3c[nH]nc3-c3ccccn3)ccn2)cc1 [GW684088] | 0% | 0% | 4% | 0% | 80% | 0% | 8% | 0% | 74% | 0% | – | – | – | – | – | –
O=c1cc(N2CCOCC2)nc2n(Cc3cccc(Cl)c3Cl)ccn12 [GSK2286295] | 0% | 3% | 0% | 47% | 6% | 0% | 5% | 0% | 0% | 0% | – | – | – | – | – | –
Cn1ccc2ncnc(Oc3cccc(C(=O)Nc4ccccc4)c3)c21 | 17% | 0% | 27% | 8% | 0% | 14% | 0% | 0% | 8% | 3% | – | – | – | – | – | –
Cc1cc(-c2ccc3c(c2)CC[C@@H](N[C@@H](C)c2ccccc2)C3)cnc1N.Cl [GW412617] | 27% | 22% | 19% | 27% | 33% | 26% | 0% | 0% | 17% | 0% | – | – | – | – | – | –
Cn1ccc2ncnc(Oc3ccc(Nc4nc5ccccc5[nH]4)cc3)c21 | 0% | 0% | 0% | 0% | 0% | 0% | 4% | 0% | 0% | 9% | – | – | – | – | – | –
O=C(Nc1n[nH]c2nc(-c3nccs3)c(Br)cc12)C1CCCC1 [SB-742609] | 44% | 19% | 24% | 23% | 2% | 5% | 0% | 0% | 66% | 11% | – | – | – | – | – | –
Cc1c(O)cccc1Nc1ccnc2ccc(C(F)(F)F)cc12.Cl [GW466413] | 0% | 9% | 79% | 68% | 64% | 9% | 14% | 0% | 8% | 0% | – | – | – | – | – | –
